Pol eta inh-1 = inhibitors of human DNA polymerase eta | recombinant Pol eta, fluorescent DNA replication assay | Q9Y253 | 390,000 compounds, 1.2% hits | Potency, µM (highest dose often 114 µM), usual class: inhibitors
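Pol eta (10 nM) was preincubated with compounds for 15 min at room temperature, after which fluorescent replication substrate (50 nM final) was added to start the reaction. Fluorescence was read kinetically at 0 and 10 min.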
POLI inh = blocks human DNA polymerase iota activity; Q9UNA4; Pol iota fluorescent replication assay, 10 min; Potency, µM (titrated, usually from 115 µM), usual class: inhibitors; 390,000 compounds, 1% hits; AID 588590
Target sequence (Q9UNA4 whole entry, looked up): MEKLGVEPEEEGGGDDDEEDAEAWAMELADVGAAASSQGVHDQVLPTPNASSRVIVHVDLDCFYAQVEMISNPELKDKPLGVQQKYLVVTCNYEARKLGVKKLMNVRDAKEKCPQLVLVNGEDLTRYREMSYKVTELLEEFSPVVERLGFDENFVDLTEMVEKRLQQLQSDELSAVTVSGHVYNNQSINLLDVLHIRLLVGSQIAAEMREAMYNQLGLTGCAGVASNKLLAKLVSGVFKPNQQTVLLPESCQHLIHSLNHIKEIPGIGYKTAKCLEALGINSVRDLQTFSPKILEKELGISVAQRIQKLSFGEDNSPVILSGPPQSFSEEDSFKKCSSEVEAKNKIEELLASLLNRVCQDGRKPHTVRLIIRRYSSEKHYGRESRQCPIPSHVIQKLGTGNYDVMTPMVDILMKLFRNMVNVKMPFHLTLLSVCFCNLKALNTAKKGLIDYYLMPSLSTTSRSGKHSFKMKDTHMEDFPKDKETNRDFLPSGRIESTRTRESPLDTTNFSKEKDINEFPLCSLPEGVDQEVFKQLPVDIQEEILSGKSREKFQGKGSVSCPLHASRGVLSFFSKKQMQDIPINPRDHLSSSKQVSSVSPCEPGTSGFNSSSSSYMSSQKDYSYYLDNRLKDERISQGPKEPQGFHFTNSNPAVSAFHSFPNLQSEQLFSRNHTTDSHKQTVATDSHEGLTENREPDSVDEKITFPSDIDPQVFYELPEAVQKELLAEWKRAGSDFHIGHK
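Pol iota at 10 nM preincubated 15 min with compounds at room temperature; reaction started with fluorescent substrate, 50 nM final. Fluorescence read kinetically at 0 and 10 min; buffer-only wells as negative control.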
WRN helicase inh = inhibitors of human WRN helicase; WRN helicase unwinding, fluorescent forked duplex, kinetic; AID 651768; Potency, µM (doses to about 114 µM), most hits filed as inhibitors; 360,000 compounds, 0.46% hits; Q14191; note: nearly all actives have a fitted effect of over 55% in size
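Primary qHTS, 1536-well format. 20 nM WRN + compound, 15 min RT; start with 100 nM forked fluorophore/quencher duplex, 2 mM ATP (final); kinetic read ex 525/em 598 nm.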
POLB inh = DNA polymerase beta (human) inhibition; P06746; 340,000 compounds, 1.3% hits; Potency, µM (doses to about 114 µM), hits mostly inhibitors; Pol beta primer extension/strand displacement, fluorescence kinetic
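10 nM enzyme + cpd, 15 min RT; start with substrate 50 nM final; read 0 min and after 10 min RT. Corrected, normalized data; 4-parameter Hill curve fit.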
Pol kappa inh-1 = inhibitors of human DNA polymerase kappa. AID 588579. 400,000 compounds, 0.53% hits. purified Pol kappa, fluorescent DNA synthesis assay, 10 min. Potency, µM (top dose mostly 107 µM), usual class: inhibitors. Q9UBT6
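Kinetic fluorescence screen: compound preincubated 15 min RT with 10 nM enzyme; 50 nM substrate (final) initiates; reads at 0/10 min.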
POLI cherry-pick = Inhibitors of human DNA polymerase iota, confirmation; shares compounds with Pol kappa inh-1; 1,500 compounds, 77% hits; Pol iota primer extension, TAMRA/BHQ fluorescence; Potency, µM, actives largely listed as inhibitors
Pol kappa inh-2 = Pol kappa (human) inhibition, cherry-pick confirmation. shares compounds with Pol eta inh-1. Potency, µM, most hits filed as inhibitors. purified Pol-kappa, fluorescent strand-displacement substrate. AID 720501. 920 compounds, 76% hits
Pol eta inh-2 = Pol eta (human) inhibition, cherry-pick confirmation; Potency, µM, most hits filed as inhibitors; AID 720502; 2,600 compounds, 64% hits; Pol eta primer extension, TAMRA/BHQ fluorescence, 10 min; shares compounds with Pol eta inh-1
Of the large screens only hits and unclear results are named; the others gave an inactive call (follow-up assays come after a bar, where shown). In the library only some 2.3% were active in any assay of this set; here they are far more common. Calls come from the whole dose curve; as a rule, active = well fitted curve in the direction sought with a large enough effect; inconclusive = small, poorly fitted or top-dose-only effect, or another doubt; inactive = no such curve, though single readings can be large; an effect the other way counts as inactive or inconclusive.

O=C(COC(=O)c1ccc([N+](=O)[O-])o1)NC1CCS(=O)(=O)C1 (centres undefined)	Pol eta inh-1 45µM, POLI inh 63µM | POLI cherry-pick inconclusive | Pol eta inh-2 inconclusive
O=C(C[N+]1(CCO)CCOCC1)c1cccc2ccccc12	none (no result: Pol eta inh-1, WRN helicase inh, POLB inh)
Cc1cc(=O)n2[nH]c(C)c(-c3ccccc3)c2n1	none
O=C(/C=C/c1ccco1)NC(=S)Nc1ccc(C(=O)O)cc1	Pol eta inh-1 7.1µM, POLI inh inconclusive, WRN helicase inh inconclusive, POLB inh 11µM, Pol kappa inh-1 25µM | POLI cherry-pick 9.5 | Pol eta inh-2 5.4
COc1cccc(NS(=O)(=O)c2ccc3c(c2)C2C=CCC2C(c2ccc(C(=O)O)cc2)N3)c1 (centres undefined)	Pol eta inh-1 3.2µM, POLI inh 20µM, WRN helicase inh 45µM, POLB inh inconclusive, Pol kappa inh-1 16µM | POLI cherry-pick 38 | Pol eta inh-2 27
COc1ccc(C(CC(=O)N2CCCC2)c2c(OC)cc(OC)c3c(-c4ccccc4)cc(=O)oc23)cc1 (centres undefined)	Pol eta inh-1 inconclusive, POLI inh 71µM, POLB inh 35µM, Pol kappa inh-1 79µM | POLI cherry-pick 34 | Pol eta inh-2 76
O=C(O)c1cccc(N/N=C/c2ccc(OC(F)(F)F)cc2)c1	POLI inh inconclusive
COC(=O)CSc1nc(N)c(C#N)c(-c2ccco2)c1C#N	Pol eta inh-1 inconclusive
COC(=O)C1=C[C@@H](C(=O)OC)[C@@H]2C3=C(C(=O)[C@@]2(CC(C)C)NC(=O)c2ccccc2)[C@H](C)n2c(=O)n(-c4ccccc4)c(=O)n2[C@@H]3C1	none (no result: Pol eta inh-1, WRN helicase inh, POLB inh)
Cc1ccc(-n2c(C)nc3oc4ccccc4c(=O)c3c2=O)cc1	Pol eta inh-1 79µM, POLI inh inconclusive, WRN helicase inh inconclusive, POLB inh 40µM, Pol kappa inh-1 inconclusive | POLI cherry-pick 24 | Pol eta inh-2 38
O=C1COc2ccc(C(=O)COC(=O)/C=C/c3ccc(Br)o3)cc2N1	Pol eta inh-1 1.6µM, POLI inh 20µM, WRN helicase inh 35µM, Pol kappa inh-1 18µM (no result: POLB inh) | POLI cherry-pick 21 | Pol eta inh-2 67
N#C/C(=C\c1ccc(OCc2ccc(F)cc2)cc1)C(=O)Nc1cccc(C(=O)O)c1	Pol eta inh-1 40µM, POLI inh inconclusive, WRN helicase inh inconclusive, POLB inh inconclusive, Pol kappa inh-1 inconclusive | POLI cherry-pick inconclusive | Pol kappa inh-2 42 | Pol eta inh-2 inconclusive
O=S(=O)(O)c1cccc(N=Nc2c(O)ccc3ccccc23)c1	Pol eta inh-1 inconclusive, POLB inh inconclusive
CC(C)CC(=O)N1C/C=C\C[C@@H](c2ccc(Cl)cc2)N(Cc2ccc(Cl)cc2)C(=O)[C@@H]1Cc1ccccc1	none (no result: Pol eta inh-1, WRN helicase inh, POLB inh)
Cn1c(SCC(=O)N/N=C/C=C\c2ccco2)nc2ccccc21	Pol eta inh-1 22µM, POLI inh 13µM, WRN helicase inh inconclusive, POLB inh 45µM, Pol kappa inh-1 28µM | POLI cherry-pick inconclusive | Pol kappa inh-2 67 | Pol eta inh-2 67
COc1cc(-c2nn3c(-c4cc(-c5ccccc5)n[nH]4)nnc3s2)cc(OC)c1OC	none (no result: Pol eta inh-1, WRN helicase inh, POLB inh)
CN(CCCc1cnc[nH]1)C(=S)NCCCN(Cc1ccc(Cl)cc1)c1ccc(Br)cn1	POLI inh inconclusive (no result: Pol eta inh-1, WRN helicase inh, POLB inh)
CCOC(=O)CN(C(=O)c1snc(C(N)=O)c1N)C(C(=O)NC1CCCCC1)c1ccc(F)cc1 (centres undefined)	Pol eta inh-1 35µM, POLI inh inconclusive, POLB inh 20µM, Pol kappa inh-1 79µM | POLI cherry-pick 42 | Pol eta inh-2 inconclusive
O=C(COC(=O)c1ccc([N+](=O)[O-])o1)NC1CCCCC1	Pol eta inh-1 inconclusive, POLI inh 79µM (no result: POLB inh) | POLI cherry-pick inconclusive | Pol eta inh-2 inconclusive
O=C(CSc1ccsc1[N+](=O)[O-])Nc1cccc(F)c1	Pol eta inh-1 22µM, POLI inh inconclusive, WRN helicase inh inconclusive, POLB inh 7.1µM, Pol kappa inh-1 22µM | POLI cherry-pick 67 | Pol eta inh-2 48
O=C(C[n+]1ccccc1Cl)c1ccc2ccccc2c1	none (no result: Pol eta inh-1, WRN helicase inh, POLB inh)

Bioassay records (PubChem)
